Where “and” joins values, the source holds several entries; their conditions need not be identical. Equal values may be shown once. Results filed as inconclusive are left out. Calls of active or inactive are those of the source. Calls follow the shape of the dose curve; as a rule, active = well fitted cell-killing curve with a large enough effect; inconclusive = small, poorly fitted or top-dose-only effect; inactive = no such curve, though single readings can be large or run the other way.
Assay: qHTS of pediatric cancer cell lines to identify multiple opportunities for drug repurposing: Primary screen for SK-N-SH cells (AID 1347098); also: nearly all actives have a fitted effect of over 65% in size;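 as to activity change, negative = cytotoxic: DMSO served as neutral control and bortezomib at 2.3 µM as positive control; % is scaled to controls: 0 for no effect and ±100 for the full control effect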
Conditions: SK-N-SH viability, CellTiter-Glo luminescence, 48 h; series mostly up to 57 µM; activity change, negative = cytotoxic: at the top concentration
Method in brief: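 Cells (500-1,000/well) rested 5 h, then received compounds for 48 h; metabolically active cells were measured by CellTiter-Glo luminescence. Final concentrations spanned up to 46 µM (MIPE, 11-point) or 0.59 nM-46 µM (NPC, 8-point) in primary screens, 11-point in follow-ups.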
Potency is read from the fitted curve at half-maximal effect.

| Structure (SMILES) | Potency | activity change, negative = cytotoxic |
| --- | --- | --- |
| C[C@@H]1CN(c2c(F)c(N)c3c(=O)c(C(=O)O)cn(C4CC4)c3c2F)C[C@H](C)N1 | inactive | – |
| CC(=O)[C@H]1CC[C@H]2[C@@H]3CCC4=CC(=O)CC[C@]4(C)[C@H]3CC[C@]12C | 12.1 µM (active) | – |
| CC1=C(C(=O)O)N2C(=O)[C@@H](NC(=O)C(N)c3ccccc3)[C@H]2SC1 (stereo not given in full) | – | 28% (inactive) |
| CC1CC2C3CCC4=CC(=O)C=C[C@]4(C)[C@@]3(F)[C@@H](O)C[C@]2(C)[C@@]1(O)C(=O)CO (stereo not given in full) | – | 18% (inactive) |
| C[C@@H]1C[C@H]2[C@@H]3CCC4=CC(=O)C=C[C@]4(C)[C@@]3(Cl)[C@@H](O)C[C@]2(C)[C@@]1(OC(=O)c1ccco1)C(=O)CCl | 19.2 µM (active) | – |
| NC(=O)c1ccc2[nH]ccc2c1 | – | 5.97% (inactive) |
| CN1CCN(c2c(F)cc3c(=O)c(C(=O)O)cn4c3c2OCN4C)CC1 | – | 1.99% [at 20 µM] (inactive) |
| N[C@@H](Cc1ccc(O)c(O)c1)C(=O)O | – | -6.03% (inactive) |
| CCc1c2c(nc3ccc(OC(=O)N4CCC(N5CCCCC5)CC4)cc13)-c1cc3c(c(=O)n1C2)COC(=O)[C@]3(O)CC | 7.7 µM (active) | – |
| NCCCC(O)(P(=O)(O)O)P(=O)(O)O | inactive | – |
| NC(=O)c1cccc(N)c1 | – | 4.01% (inactive) |
| Cc1oc(=O)oc1CN1CCN(c2cc3c(cc2F)c(=O)c(C(=O)O)c2n3C(C)S2)CC1 (stereo not given) | – | 3.13% (inactive) |
| Nc1nc(=S)c2[nH]cnc2[nH]1 | 6.87 µM (active) and 5.41 µM (active) | – |
| CCOC(=O)c1ccc(C#Cc2ccc3c(c2)C(C)(C)CCS3)nc1 | – | 19.4% (inactive) |
| COc1nc(N)nc2c1ncn2[C@@H]1O[C@H](CO)[C@@H](O)[C@@H]1O | inactive | – |
| OC(Cn1cncn1)(Cn1cncn1)c1ccc(F)cc1F | inactive | – |
| CCN1CCCC1CNC(=O)c1cc(S(N)(=O)=O)ccc1OC (stereo not given) | – | -2.05% (inactive) |
| CCN(CC)CCn1c(=O)c(Cc2ccc(OC)cc2)nc2ccccc21 | – | -7.6% (inactive) |
| CCN(CC)CC#CCOC(=O)C(O)(c1ccccc1)C1CCCCC1 (stereo not given) | – | -6.49% (inactive) |
| O=P(O)(O)C(O)(Cc1cccnc1)P(=O)(O)O | inactive | – |
| COc1ccccc1OCC(O)COC(N)=O (stereo not given) | inactive | – |
| CCN(C)C(=O)Oc1cccc([C@H](C)N(C)C)c1 | inactive | – |
| COc1cc2nc(N3CCCN(C)CC3)nc(NC3CCN(Cc4ccccc4)CC3)c2cc1OC | 9.61 µM (active) | – |
| COc1cc2ncnc(Nc3cccc(Cl)c3)c2cc1OC | 8.57 µM (active) | – |
| O=C(O)c1cn(C2CC2)c2cc(N3CCNCC3)c(F)cc2c1=O | inactive | – |
| CNS(=O)(=O)Cc1ccc2[nH]cc(CCN(C)C)c2c1 | – | 17% (inactive) |
| Cn1c(=O)c2c(ncn2CC(O)CO)n(C)c1=O (stereo not given) | inactive | – |
| CC(C)NCC(O)c1ccc(NS(C)(=O)=O)cc1 (stereo not given) | – | 20.9% (inactive) |

Assay: qHTS of pediatric cancer cell lines to identify multiple opportunities for drug repurposing: Primary screen for NB1643 cells (AID 1347099); also: nearly all actives have a fitted effect of over 50% in size;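 as to activity change, negative = cytotoxic: plate controls were DMSO neutral control for no effect and bortezomib positive control for full effect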
Conditions: NB1643 neuroblastoma viability, CellTiter-Glo luminescence, 48 h; series mostly up to 46 µM; activity change, negative = cytotoxic: at the top concentration
Method in brief: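 Following a 5-hour attachment period, cells at 500-1,000/well received compounds and were cultured for 48 hours. CellTiter-Glo was added and luminescence read to estimate viable, metabolically active cells.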

| Structure (SMILES) | Potency | activity change, negative = cytotoxic |
| --- | --- | --- |
| C[C@@H]1CN(c2c(F)c(N)c3c(=O)c(C(=O)O)cn(C4CC4)c3c2F)C[C@H](C)N1 | inactive | – |
| CC(=O)[C@H]1CC[C@H]2[C@@H]3CCC4=CC(=O)CC[C@]4(C)[C@H]3CC[C@]12C | 2.96 µM (active) | – |
| CC1=C(C(=O)O)N2C(=O)[C@@H](NC(=O)C(N)c3ccccc3)[C@H]2SC1 (stereo not given in full) | – | 35.1% (inactive) |
| C[C@@H]1C[C@H]2[C@@H]3CCC4=CC(=O)C=C[C@]4(C)[C@@]3(Cl)[C@@H](O)C[C@]2(C)[C@@]1(OC(=O)c1ccco1)C(=O)CCl | 2.64 µM (active) | – |
| Nc1nc(N)c2nc(CNc3ccc(C(=O)NC(CCC(=O)O)C(=O)O)cc3)cnc2n1 (stereo not given) | – | -3.61% (inactive) |
| NC(=O)c1ccc2[nH]ccc2c1 | – | -4.56% (inactive) |
| CN1CCN(c2c(F)cc3c(=O)c(C(=O)O)cn4c3c2OCN4C)CC1 | inactive | – |
| CCc1c2c(nc3ccc(OC(=O)N4CCC(N5CCCCC5)CC4)cc13)-c1cc3c(c(=O)n1C2)COC(=O)[C@]3(O)CC | 841 nM (active) and 1.66 µM (active) | – |
| NCCCC(O)(P(=O)(O)O)P(=O)(O)O | inactive | – |
| NC(=O)c1cccc(N)c1 | – | 17.4% (inactive) |
| Cc1oc(=O)oc1CN1CCN(c2cc3c(cc2F)c(=O)c(C(=O)O)c2n3C(C)S2)CC1 (stereo not given) | – | -14.3% (inactive) |
| Nc1nc(=S)c2[nH]cnc2[nH]1 | 2.99 µM (active) and 3.32 µM (active) | – |
| CCOC(=O)c1ccc(C#Cc2ccc3c(c2)C(C)(C)CCS3)nc1 | – | -4.81% (inactive) |
| COc1nc(N)nc2c1ncn2[C@@H]1O[C@H](CO)[C@@H](O)[C@@H]1O | – | -5.21% (inactive) |
| O=C(O)C1CCCN(CCC=C(c2ccccc2)c2ccccc2)C1 (stereo not given) | – | 5% (inactive) |
| OC(Cn1cncn1)(Cn1cncn1)c1ccc(F)cc1F | inactive | – |

| Structure (SMILES) | Potency | activity change, negative = cytotoxic |
| --- | --- | --- |
| CCN1CCCC1CNC(=O)c1cc(S(N)(=O)=O)ccc1OC (stereo not given) | – | 16.5% (inactive) |
| CCN(CC)CCn1c(=O)c(Cc2ccc(OC)cc2)nc2ccccc21 | – | -10.3% (inactive) |
| O=S(=O)(c1cccc2cnccc12)N1CCCNCC1 | inactive | – |
| CCCCS(=N)(=O)CCC(N)C(=O)O (stereo not given) | – | -13.2% (inactive) |
| CCN(CC)CC#CCOC(=O)C(O)(c1ccccc1)C1CCCCC1 (stereo not given) | – | -8.79% (inactive) |
| O=P(O)(O)C(O)(Cc1cccnc1)P(=O)(O)O | inactive | – |
| COc1ccccc1OCC(O)COC(N)=O (stereo not given) | inactive | – |
| CCN(C)C(=O)Oc1cccc([C@H](C)N(C)C)c1 | inactive | – |
| CC(=O)[C@H]1CC[C@H]2[C@@H]3CC=C4C[C@@H](O)CC[C@]4(C)[C@H]3CC[C@]12C | inactive | – |
| CC(C)C[C@H](NC(=O)[C@H](CCc1ccccc1)NC(=O)CN1CCOCC1)C(=O)N[C@@H](Cc1ccccc1)C(=O)N[C@@H](CC(C)C)C(=O)[C@@]1(C)CO1 | 42.2 nM (active) and 52.6 nM (active) | – |
| COc1cc2nc(N3CCCN(C)CC3)nc(NC3CCN(Cc4ccccc4)CC3)c2cc1OC | 9.35 µM (active) | – |
| COc1cc2ncnc(Nc3cccc(Cl)c3)c2cc1OC | 0.372 µM (active) | – |
| O=C(O)c1cn(C2CC2)c2cc(N3CCNCC3)c(F)cc2c1=O | inactive | – |
| CNS(=O)(=O)Cc1ccc2[nH]cc(CCN(C)C)c2c1 | inactive | – |
| Cn1c(=O)c2c(ncn2CC(O)CO)n(C)c1=O (stereo not given) | – | 13.9% (inactive) |
| CC(C)NCC(O)c1ccc(NS(C)(=O)=O)cc1 (stereo not given) | – | 0.637% (inactive) |

From PubChem BioAssay (NCATS)
